Out of some 290,000 compounds screened, about 4,200 (1.4%) were called active.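 The calls were made as follows: active = binding response more than 3 SD above or below the average of its plate-row segment, actives on both sides; inconclusive = wells at one plate position flagged as instrument error; inactive = the rest.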 What follows is part of a selection rich in actives, with near analogues and random picks from the rest.
Target: Mitogen-activated protein kinase kinase kinase 3 (Homo sapiens) (UniProt Q99759)
Assay: modulators of MEKK3-MEK5 PB1 binding, primary screen, biochemical, wildtype MEKK3, multiplex bead flow cytometry, Alexa488-MEK5 (AID 1529);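 also: Alexa488 bead fluorescence after subtracting the streptavidin-only scavenger bead signal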
Conditions: bead-based flow cytometry, Alexa488-MEK5 binding to MEKK3; at 10 µM; actives lie on both sides; 0 = blocked by unlabeled MEK5, 100 = vehicle

Sequence of Mitogen-activated protein kinase kinase kinase 3 (Homo sapiens) (Q99759 whole entry, looked up): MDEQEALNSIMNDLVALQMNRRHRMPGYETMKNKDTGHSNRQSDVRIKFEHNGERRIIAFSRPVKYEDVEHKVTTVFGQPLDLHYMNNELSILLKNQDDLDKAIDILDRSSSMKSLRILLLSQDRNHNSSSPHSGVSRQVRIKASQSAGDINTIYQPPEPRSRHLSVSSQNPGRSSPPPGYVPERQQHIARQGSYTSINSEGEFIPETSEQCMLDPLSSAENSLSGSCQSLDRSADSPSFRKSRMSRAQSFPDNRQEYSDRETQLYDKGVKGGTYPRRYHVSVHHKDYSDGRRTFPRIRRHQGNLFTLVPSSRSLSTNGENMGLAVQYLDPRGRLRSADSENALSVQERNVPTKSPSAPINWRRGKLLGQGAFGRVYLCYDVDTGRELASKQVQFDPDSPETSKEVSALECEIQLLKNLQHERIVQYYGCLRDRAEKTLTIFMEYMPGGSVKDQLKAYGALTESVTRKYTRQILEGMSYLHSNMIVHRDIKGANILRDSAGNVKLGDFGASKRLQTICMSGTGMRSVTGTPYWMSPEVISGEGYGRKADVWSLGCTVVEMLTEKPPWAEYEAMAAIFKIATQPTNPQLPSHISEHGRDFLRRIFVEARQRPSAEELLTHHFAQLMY

Structure (SMILES)	binding response (% of control)
CCO[C@H]1OC(C(=O)N2CCOCC2)=C[C@@H](c2ccc3c(c2)OCO3)[C@@H]1CCCO	81% [inhibitor] (active)
COc1ccc(S(=O)(=O)Nc2ccc3oc(C)c(C(C)=O)c3c2)cc1	122% (active)
CCOC(=O)CNC(=O)CSc1nc2cccnc2n1CC	127% (active)
COc1ccc(CNC(=O)C2(CC3CC(c4ccccc4)=NO3)CCN(C(=O)c3cccc(O)c3)CC2)cc1 (stereo not given)	99% (inactive)
Cc1cccc(/C=N/NC(=O)CNc2cccc3ccccc23)n1	144% (active)
C/C(=N\Nc1ncc(Cl)cc1Cl)c1cccs1	103% (inactive)
COc1ccccc1CN1CC(C(=O)NCCc2cn[nH]c2)CCC1=O (stereo not given)	104% (inactive)
CN(CCC1CCOCC1)Cc1cn[nH]c1-c1ccc(-c2ccccc2)cc1	109% (inactive)
O=C(CCS(=O)(=O)c1ccc(Br)cc1)NCCc1ccc(Cl)cc1	105% (inactive)
COc1ccc(S(=O)(=O)N2CCOCC2)cc1C(=O)NC1CCCCC1	103% (inactive)
COc1ccc(/C=N/N=C2/C(=O)Nc3ccccc32)cc1O	100% (inactive)
CCC(C)NC(=O)C1c2ccccc2Oc2ccccc21 (stereo not given)	71% (inactive)
COC(=O)c1ccc(C(=O)OC)c(NC(=S)N2CCN(c3ccc(F)cc3)CC2)c1	97% (inactive)
COc1ccccc1Nc1ncc(C(C)=O)c(C)n1	104% (inactive)
COc1ccc(CCN(C)C(=O)C23CC4CC(CC(Cl)(C4)C2)C3)cc1OC	102% (inactive)
CCOC(=O)/C=c1\s/c(=C\c2ccc(C#N)cc2)c(=O)n1CC(=O)Nc1cccc(C)c1C	102% (inactive)
Cc1ccc2occ(/C=N/NC(=O)c3ccccc3C)c(=O)c2c1	104% (inactive)
COc1cc2cc(C(=O)N/N=C/c3cccc(OC)c3OC)[nH]c2cc1OC	94% (inactive)
CCNC(=O)CSc1nc(-c2ccccc2)cs1	132% (active)
C/C(=N\NC(=O)Cc1ccc(F)cc1)c1ccc(F)cc1	98% (inactive)
CCOC(=O)N1CCN(CCC(=O)Nc2cc(OC)ccc2OC)CC1	96% (inactive)
CC(C)c1cc(C(N)=O)c(NC(=O)c2cccc(COc3ccc(Br)cc3)c2)s1	104% (inactive)
C[C@H]1CC[C@]2(O[C@@H](CCO)C[C@@H](O)[C@@H]2O)O1	96% (inactive)
CC(=O)N(C)c1ccc(NC(=O)C(F)(F)F)cc1	2% [inhibitor] (active)

Structure (SMILES)	binding response (% of control)
Cc1ccc(SCC(=O)Nc2ccc3c(c2)OCCO3)cc1	127% (inactive)
O=C(NCc1cccc(Cl)c1)C1CCN(c2nnc(N3CCCC3=O)s2)CC1	96% (inactive)
CCOC(=O)c1cc2occc2n1CC(=O)N1CCN(C(=O)c2ccco2)CC1	0% [inhibitor] (active)
CCOc1cc(C(=O)OCC(=O)Nc2cccc(C)c2)ccc1OCC(=O)N1CCOCC1	137% (active)
COc1ccc(C#Cc2c(-c3ccc(OC)cc3)oc3ccc(-c4ccc5c(c4)OCO5)cc23)cc1	95% (inactive)
COC(=O)c1c(C)cc(O)c(C)c1O	102% (inactive)
Cc1ccccc1-n1c(C)cc(/C=C2\NC(=O)NC2=O)c1C	57% (inactive)
COCOc1cc(O)c(C(=O)/C=C/c2ccc(OCOC)c(OCOC)c2)c(OCOC)c1	104% (inactive)
Cc1[nH][nH]c(=O)c1C(c1ccc2c(c1)OCO2)c1c(C)[nH][nH]c1=O	102% (inactive)
O=C(Nc1ccn(Cc2ccccc2)n1)c1n[nH]c([N+](=O)[O-])c1Cl	99% (inactive)
CN1CCN(CCNC(=O)Nc2ccccc2[N+](=O)[O-])CC1	104% (inactive)
CCOC(=O)Cc1csc(NC(=O)CSc2ccc(Br)cc2)n1	107% (inactive)
CC1CN(C(=S)Nc2cccc(F)c2)CC(C)O1 (stereo not given)	105% (inactive)
CC(=O)Nc1ccc(S(=O)(=O)N2CCC(C(=O)NC3CC3)CC2)cc1	104% (inactive)
CCOC(=O)c1c(-c2ccccc2)oc2cc(Br)c(O)c(C=O)c12	98% (inactive)
O=c1c2ccccc2ncn1CCCCOc1ccccc1F	103% (inactive)
Cc1cc(C)cc(C(=O)NC(=S)Nc2ccc3[nH]c(=O)[nH]c3c2)c1	105% (inactive)
COC(=O)C1(C)NC(c2ccccc2OC)C2C(=O)N(c3ccccc3)C(=O)C21 (stereo not given)	104% (inactive)
Cc1c(C(C)(C)O)[nH]c2ccc(C#N)cc12	103% (inactive)
O=C(NCCN1CCN(C(=O)c2cccc([N+](=O)[O-])c2)CC1)C(=O)NCc1ccc(Cl)cc1	105% (inactive)
COc1ccc(C(=O)C[n+]2ccc(C)cc2)cc1	134% (active)
O=C(NCC1CC1)c1onc(CSc2ccccc2)c1C(=O)NCC1CC1	97% (inactive)
COc1ccc(C(=O)CCc2ccccc2O)c(OC)c1	97% (inactive)
Cc1ccccc1CCN(CC(=O)NC1CCCCC1)C(=O)c1csnn1	142% (active)

Structure (SMILES)	binding response (% of control)
CCc1c(C)sc(NC(=O)c2cccs2)c1C(N)=O	100% (inactive)
CCN(CC)CCOCCOc1ccc(Cl)c2ccccc12	3% [inhibitor] (active)
Cc1ccc(C(=O)N2CCN(C(=O)N3CCOCC3)CC2)cc1	107% (inactive)
CCCCN1C(=O)/C(=C(/C#N)C(N)=O)c2ccccc21	146% (active)
Cc1nc2ccc(S(=O)(=O)NCC(=O)O)cc2s1	106% (inactive)
CCOC(=O)CNC(=O)CSc1nnc(COc2ccc(Cl)cc2)n1CC	96% (inactive)
COc1ccc(-n2cc(-c3ccccc3)c3c(=S)nc[nH]c32)cc1	101% (inactive)
CCn1cc(CN2CCC(C(=O)Nc3cccc(-c4cccc(Cl)c4)c3)CC2)c(C)n1	107% (inactive)
Cc1cc(C(=O)OCC(=O)N2c3ccccc3NC(=O)C2(C)C)c(C)n1-c1ccccc1	130% (active)
COc1ccc(Cl)cc1NC(=O)CCS(=O)(=O)c1ccc(Br)cc1	80% [inhibitor] (active)
C=C(C)CNC(=O)c1ccc(OC2CCN(C(=O)COC)CC2)cc1	105% (inactive)
CCOC(=O)c1cc(S(=O)(=O)NCCc2ccc(OC)c(OC)c2)cn1C	100% (inactive)
COc1ccc(NCCc2ccccn2)cc1	108% (inactive)
COc1ccc(CNC(=O)C2CCN(S(C)(=O)=O)CC2)cc1	39% [inhibitor] (active)
Cc1cccnc1NC(=O)Cn1c(=O)oc2ccccc21	103% (inactive)
C=CCN(CC=C)S(=O)(=O)c1ccc(C(=O)Nc2nc3c(s2)CCc2ccccc2-3)cc1	100% (inactive)
CC(C)(C)NC(=O)/C(=C/c1cccnc1)NC(=O)c1ccco1	101% (inactive)
CO/N=C(\N)c1ccc([N+](=O)[O-])cc1	98% (inactive)
COc1ccc(CC(=O)Nc2ccc(C(=O)NC(C)(C)C)cc2)cc1	97% (inactive)
CCOC(=O)C1Nc2ccc(C(F)(F)F)cc2C2C=CCC12 (stereo not given)	99% (inactive)
CCOC(=O)N1CCN(C(=O)Cn2cnc3ccccc3c2=O)CC1	99% (inactive)
COc1ccc(NC(=O)Cn2nnc(C(=O)NCCc3ccc(OC)c(OC)c3)c2N)cc1	2% [inhibitor] (active)
COc1ccc(NC(=O)CS(=O)(=O)c2ccccc2)cc1	105% (inactive)
Cn1nnnc1NCc1ccc(Cl)c(Cl)c1	105% (inactive)

Structure (SMILES)	binding response (% of control)
CCOC(=O)c1c(Cc2ccc(Cl)cc2)c[nH]c1C	136% (active)
COC(=O)C1=CN(Cc2ccc(OC)cc2)C=C(C(=O)OC)C1c1ccc(O)c(OC)c1	104% (inactive)
COc1ccc(-c2noc(COc3ccc(Cl)c(C)c3)n2)cc1	102% (inactive)
Cc1ccc(NC(=O)CN2CCC(C(N)=O)CC2)cc1[N+](=O)[O-]	98% (inactive)
O=C(O)c1ccc2c(=O)n3c(nc2c1)/C(=C/c1ccc(OC(F)F)cc1OC(F)F)CC3	103% (inactive)
Cc1ccccc1NC(=O)N1CCCC1C(=O)NCc1ccccc1 (stereo not given)	114% (inactive)
COc1ccccc1NC(=S)N1CCN(C(c2ccccc2)c2ccccc2)CC1	102% (inactive)
O=C(NCCCN1CCCCCC1)c1ccc(N2CCCC2=O)cc1	108% (inactive)
COc1cccc(OCC(=O)Nc2ccccc2C(N)=O)c1	110% (inactive)
CCc1ccc(C(=O)COC(=O)c2ccco2)cc1	103% (inactive)
O=C(CNC(=O)C(c1ccccc1)c1ccccc1)N/N=C\c1ccc2c(c1)OCO2	104% (inactive)
CC(C)(C)NC(=O)c1cc(NC(=O)c2ccco2)cc(NC(=O)c2ccco2)c1	101% (inactive)
O=c1c(/C=N/O)coc2ccc(Cl)cc12	48% [inhibitor] (active)
CCOc1ccccc1CNS(=O)(=O)c1cc(-c2cc(C)no2)ccc1C	96% (inactive)
O=C(Cc1c(F)cccc1Cl)N1CCN(C(=O)c2ccco2)CC1	103% (inactive)
COc1ccccc1N=C(C)C1=C(O)COC1=O	81% [inhibitor] (active)
CCCc1cc(=O)[nH]c(SCC(=O)N2C(C)CCCC2C)n1 (stereo not given)	107% (inactive)
Cc1onc(-c2ccccc2Cl)c1C(=O)OCC(=O)c1ccccc1	1% [inhibitor] (active)
O=C(NC(Cc1c[nH]c2ccccc12)C(=O)O)/C(=C/c1ccco1)NC(=O)c1ccccc1 (stereo not given)	101% (inactive)
COc1ccccc1Cc1nc(-c2ccc(C)cc2)no1	101% (inactive)
COc1cccc(/C(C)=N/Nc2ncc(Cl)cc2Cl)c1	135% (active)
CCOc1ccc(NC(=O)Nc2cc(C)on2)cc1	102% (inactive)
O=C(NC1CCCC1)C(c1ccco1)N(C(=O)c1csnn1)c1ccccc1 (stereo not given)	100% (inactive)

Reference: PubChem BioAssay AID1529 (NMMLSC, 2009)
